Measurements taken from PubChem BioAssay AID432 (Sanford-Burnham Center for Chemical Genomics, 2006).
About 15 (0.02%) of roughly 64,000 compounds were called active. The rule behind the calls is not given here. Not all results are given here. Results with a measured potency or affinity are listed apart.

These compounds were tested against Bcl-2-related protein A1 (Mus musculus) (UniProt Q07440) (assay: displacement of Bid BH3 peptide from Bfl-1 – biochemical, fluorescence polarization, FITC-Bid, mouse, primary screen (AID 432)). Conditions: at 20 µM, active compounds read high.
Chain of Bcl-2-related protein A1 (Mus musculus) (Q07440 whole entry, looked up): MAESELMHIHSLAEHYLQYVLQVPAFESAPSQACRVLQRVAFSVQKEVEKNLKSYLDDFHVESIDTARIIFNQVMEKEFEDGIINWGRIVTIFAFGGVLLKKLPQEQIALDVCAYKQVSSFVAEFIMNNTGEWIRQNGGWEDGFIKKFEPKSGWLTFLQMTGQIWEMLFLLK

displacement, inactive:
COC(=O)c1ccc(C2C(C(=O)Nc3ccc(C)cc3C)=C(C)Nc3ncnn32)cc1 (stereo unspecified) -1.9%, CCOC(=O)CN1C(=O)C(C)(C)Oc2ccc(C(=O)NC(C)(C)CC)cc21 -6.4%, Cc1cc(C)cc(N2CC34C=CC(O3)C(C(=O)OCC(=O)NCc3ccco3)C4C2=O)c1 (stereo unspecified) -10.1%, Cc1nc2scc(-c3ccccc3)c2c(=O)n1N -4%, COc1ccc(S(=O)(=O)Cc2ccc(C(=O)N3CCN(c4ccc(Cl)cc4)CC3)o2)cc1 -2.7%, Nc1nc(-c2cccc(NS(=O)(=O)c3ccccc3)c2)cs1 5.8%, CN(C)c1nc(NCc2ccccc2)nc(Oc2ccc(=O)[nH]n2)n1 -7.2%, COc1cc(C(c2nnnn2C2CCCC2)N2CCc3ccccc3C2)ccc1O (stereo unspecified) -5.3%, Cc1ccnc(NS(=O)(=O)c2ccc(NC(=O)C3CCCCC3C(=O)O)cc2)n1 (stereo unspecified) -3.9%, Cc1csc(NC(=O)CCn2c(=O)oc3ccccc32)n1 2.1%, O=C1CC(N(Cc2ccco2)C(=O)Nc2ccc(F)cc2)C(=O)N1c1ccc(F)cc1 (stereo unspecified) 1.2%, CCOc1ccc(OCC)c(NC(=O)CSc2nnc(-c3cccnc3)o2)c1 -6%, CCOC(=O)C1CCN(C2CC(=O)N(c3cccc(Cl)c3)C2=O)CC1 (stereo unspecified) 5.3%, CCN(CC)C(=O)CSC1=C(C#N)C(c2cccs2)C=C(C)N1 (stereo unspecified) 4.6%, O=C(NCCN1C(=O)C2C3C=CC(C3)C2C1=O)NCc1ccccc1 (stereo unspecified) 8.8%, CCOC(=O)C1CCCN(C(=O)c2cn(C)c3ccc(S(=O)(=O)N(C)C)cc3c2=O)C1 (stereo unspecified) -2.5%, COc1cccc(NC(=O)c2ncn[nH]2)c1 -5.2%, O=C(O)c1ccc(COc2c(F)c(F)cc(F)c2F)cc1 -4%, CCOCCn1c(SCc2cccc(C)c2)nc2c1c(=O)[nH]c(=O)n2C 2.1%, O=C(OCc1cccc2ccccc12)c1ccc2c(=O)[nH]c(CN3CCOCC3)nc2c1 -1.5%, Cc1cc2cc(C(c3nnnn3Cc3ccco3)N3CCc4ccccc43)c(=O)[nH]c2cc1C (stereo unspecified) 6.1%, CCOC(=O)Cc1nnc(NC(=O)c2cccc(OCC)c2)s1 -3.8%, CCn1cc(Cl)c(C(=O)Nc2nc3ccccc3n2CCN2CCCCC2)n1 7.6%, O=C(Nc1c(C(=O)N2CCCCC2)cnn1-c1ccccc1)c1ccccc1 1.1%, O=C1CCCCCN1C(=O)c1cccc(C(=O)N2CCCCCC2=O)c1 -3.4%, CCOCC(=O)N1CCCC(C(=O)OCC)C1 (stereo unspecified) 5.1%, COC(=O)c1cc(=O)[nH]c(SCc2cccc(C)c2)n1 -9.3%, CC(C)CCNC(=O)NC(=O)COc1ccccc1C#N -1.9%, CCCS(=O)(=O)N1CCCC(C(=O)NCCN(CC)c2ccccc2)C1 (stereo unspecified) -0.1%, CCCN1C(=O)CC(c2ccco2)Sc2ccccc21 (stereo unspecified) -8.4%, CN(C)S(=O)(=O)c1ccc(C(=O)Nc2ccc(F)cc2F)cc1 -3.7%, O=S(=O)(c1ccccc1)c1cccc(S(=O)(=O)N2CCCCC2)c1 -8.3%, CC1=C(C(N)=O)C(c2cccc(O)c2)n2nc(CCCO)nc2N1 (stereo unspecified) -2.3%, O=C(c1ccccc1S(=O)(=O)NCc1ccccc1)N1CCCCC1 -2.9%, CCCN(c1ccc(C(C)C)cc1)S(=O)(=O)c1c(C)noc1C -2%, COC(=O)Nc1ccc2c(c1)ncn2C1CCCCC1 -3.2%, Brc1ccccc1-c1nnc(CSc2nncn2-c2ccccc2)o1 -1.8%, CCCCC(CC)CNC(=O)c1ccc2c(c1)OCO2 (stereo unspecified) 0.7%, CC1CC(C)CN(Cc2nc3c(c(=O)n(C)c(=O)n3C)n2CCN2CCOCC2)C1 (stereo unspecified) 29.2%, Cc1ccc(S(=O)(=O)N(C)CCCC(=O)n2nc(C)cc2C)cc1 7%, COc1ccc(C2CCN(Cc3cccnc3)CC2O)cc1 (stereo unspecified) -8.7%, CCOC(=O)N1CCC(NC(=O)CN2C(=O)CSc3ncccc32)CC1 3.4%, Cc1ccc(S(=O)(=O)c2cc3c(=O)n4ccccc4nc3n(CC3CCCO3)c2=N)cc1C (stereo unspecified) -14.7%, Cc1cc(NCc2ccc(F)cc2Cl)n2nnnc2n1 -1.6%, Cc1c(N(C)C(=O)C23CC4CC(CC(C4)C2)C3)c(=O)n(-c2ccccc2)n1C -6%, CC1(C)NC(=O)N(c2ccccc2Cl)C1(C)NO (stereo unspecified) -2.3%, CCOC(=O)N1CCC(c2cc(=O)n3[nH]c(-c4ccccc4)cc3n2)CC1 5.1%, CCOC(=O)c1ccc(NC(=O)CC2C(=O)N(c3cccc(OC)c3)C(=O)N2CCOC)cc1 (stereo unspecified) -1.5%, O=C(c1cc2c(s1)CCCCC2)N1CCN(c2ncccn2)CC1 8.4%, O=C(CN1CCN(c2ccc(F)cc2)CC1)N1CCOCC1 -2.4%, COc1nc(N(C)C)nc(N(OC)S(=O)(=O)c2ccccc2Cl)n1 3.7%, CCC(C)c1c(O)nc(SCC(=O)c2ccccc2)[nH]c1=O (stereo unspecified) -7.8%, Cc1ccc(S(=O)(=O)NC(=O)COc2ccccc2C(N)=O)cc1 -4.3%, COc1ccccc1-c1nc(C#N)c(N2CCN(C(c3ccccc3)c3ccccc3)CC2)o1 -2.4%, CC(C)OCCCNC(=O)c1sc(=S)n(C)c1N 10.9%, CCOC(=O)C1CCN(CC(=O)Nc2c(C(=O)OC)[nH]c3ccccc23)CC1 -7%, CCOc1cc2c(cc1OCC)C(C(=O)O)C(c1cc(Br)c(O)c(OC)c1)N(C)C2=O (stereo unspecified) 6.3%, CCSCCNC(=O)c1cc(-n2cnnc2)ccc1Cl 3%, CCOC(=O)c1oc2cccc(O)c2c1CN(Cc1ccccc1)C(C)=O 1.2%, O=C(CCC(=O)N(CC(=O)NC1CCCCC1)Cc1ccco1)Nc1nccs1 -3.5%, CSc1nc(-c2ccccc2O)nc(-c2ccccc2O)n1 4.5%, NC(=O)CSc1nnc(-c2ccc(S(=O)(=O)N3CCCC3)cc2)n1Cc1ccco1 -5.3%, CC1CCN(CCCNC(=O)c2cc3sccc3n2C)CC1 1.5%, CCN1CCN(CC(=O)Nc2c(C(=O)OC)[nH]c3cccc(Cl)c23)CC1 -4.1%, O=C(O)c1ccc(NS(=O)(=O)c2ccc(Cl)cc2)cc1 -8.2%, CCn1c(SCC(=O)OC)nc2sc3c(c2c1=O)CCC3 2.2%, CCn1c(SC(C)C(=O)O)nc2sc3c(c2c1=O)CCC3 (stereo unspecified) 22.5%, Cn1c(=O)c2ncn(CC(=O)NCCC3=CCCCC3)c2n(C)c1=O -18.3%, COCCCNC(=O)Cn1cc2c(n1)CCCCC2 5%, O=C(c1cccc(S(=O)(=O)N2CCCCC2)c1)N1CCOCC1 -1.1%, COc1ccc(-c2cc(C(F)(F)F)nc(NC3CCCC3)n2)cc1OC -2.6%, CS(=O)(=O)c1nc(-c2ccccc2)cc(C(F)(F)F)n1 37.1%, CCOC(=O)Nc1c(O)ccc2oc(C)c(-c3ccccc3)c12 1.9%, Cc1ccc(C)c(-n2nnnc2SCC(=O)NCCC2=CCCCC2)c1 8.5%, CCc1ccccc1NC1=NCC(=O)N1C1CCCCC1 0.4%, Cc1ccc(CN2C(=O)CCC2C(=O)NC2CCCC2)cc1 (stereo unspecified) -12%, Cc1cc(NC(=O)Nc2cccc3ccccc23)no1 -1.4%, Cc1cc(O)ccc1Nc1nc2ccccc2nc1Nc1ccc(O)cc1C -1.4%, CN1CCN(C2=C(Cl)C(=O)N(c3ccc(Cl)cc3)C2=O)CC1 49.4%, CN1CCN(C2=C(Cl)C(=O)N(c3cccc(Cl)c3)C2=O)CC1 32.3%, CCSc1nnc(NC(=O)C(C)C)s1 0.1%, CCSc1nnc(NC(=O)C(C)(C(F)(F)F)C(F)(F)F)s1 -5.7%, Cc1ccc(C2C(C#N)=C(N)SC(N)=C2C#N)c(C)c1 -31.9%, NS(=O)(=O)c1ccc(-n2nncc2C23CC4CC(CC(C4)C2)C3)cc1 -2.1%, COC(=O)C1=C(N)Oc2cc(C)n(CC3CCCO3)c(=O)c2C1c1ccc(Cl)cc1 (stereo unspecified) -2.1%, c1cn(-c2ncnc3sc4c(c23)CCCC4)cn1 -0.8%, O=C(NCc1ccccc1)c1c[nH]c2ccc(S(=O)(=O)Nc3ccc4c(c3)OCCO4)cc2c1=O -3.6%, O=C(Nn1c(C2CCC2)nc2ccccc2c1=O)C1CCC1 -9%, Cn1c(=O)[nH]c(=O)c2c1nc(Br)n2Cc1ccccc1F -3.5%, CC(=O)c1ccc(OCC(O)CN2CCN(c3ccccn3)CC2)cc1 (stereo unspecified) -0.7%, CC1=CC(C)(C)N2C(=O)C3(C(C#N)=C(N)Oc4cc(O)ccc43)c3cccc1c32 (stereo unspecified) -2.9%, O=C(Nc1ccc2c(c1)OCO2)c1cnn2c(C(F)(F)F)cc(-c3ccco3)nc12 1%, COc1ccc(NC(=O)c2cnn3c(C(F)(F)F)cc(-c4ccco4)nc23)cc1OC 12%, COc1ccccc1N1CCN(C(=O)C(C)N(c2ccc(C)c(C)c2)S(C)(=O)=O)CC1 (stereo unspecified) -2%, COCCNC(=O)Cn1nc(C(F)(F)F)c(Br)c1C -0.1%, CC1CCC(NC(=O)CN2CCCN(Cc3ccc(F)cc3Cl)C2=O)CC1 (stereo unspecified) -0.5%
